Compound activity as filed in PubChem BioAssay.
A selection: hits, their analogues and other compounds. The true share with any hit is near 9%.
Lamin A splicing: changes lamin A minigene splicing in HeLa cells | HeLa LMNA splicing GFP/RFP minigene ratio, 48 h | Potency, µM (doses to about 46.1 µM), hits mostly inhibitors | actives 0.01% (n = 200,000); active = well fitted inhibition curve with a large enough effect in the signal ratio, with a control signal flat, not every such curve was filed as active; inconclusive = small, poorly fitted or top-dose-only effect, or effect the other way, or a change in a side signal; the % refers to the signal ratio
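S3 HeLa stable clones carrying a lamin A-EGFP splicing minigene plus DsRed2 were seeded at 600 cells/well in Opti-MEM with 2% FBS, pin-dosed and incubated 48 h at 37°C. Acumen cytometry (488 nm) gave the GFP/RFP total-intensity ratio.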
HttQ103 aggreg: mutant huntingtin aggregation inhibition; AID 1688; PC12 HttQ103-GFP aggregates, Acumen cytometry, 40 h; Potency, µM (titrated, usually from 46.1 µM), actives largely listed as inhibitors; actives 1.1% (n = 220,000); note: nearly all actives have a fitted effect of over 60% in size
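Quantitative HTS on tebufenozide-induced (100 nM) PC12 cells stably expressing polyQ103 Huntingtin exon 1–GFP. Reduction of bright GFP aggregates, detected by laser scanning cytometry after lysis, identified actives across the titration.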
ALDH1A1 block: inhibitors of human aldehyde dehydrogenase 1A1; P00352; Purified ALDH1A1, NADH fluorescence, propionaldehyde substrate; Potency, µM (highest dose often 75.3 µM), most hits filed as inhibitors; actives 7.3% (n = 220,000); active = well fitted inhibition curve with a large enough effect, not every such curve was filed as active; inconclusive = small, poorly fitted or top-dose-only effect, or another doubt; inactive = no such curve, though single readings can be large or run the other way
KinaseGlo FLuc: blocks Kinase-Glo luciferase, a counter-screen artifact; actives 0.28% (n = 200,000); Kinase-Glo luciferase, ATP luminescence, 8 min; Q27757; Potency, µM (titrated, usually from 38.3 µM), usual class: inhibitors; note: nearly all actives have a fitted effect of over 60% in size
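Light output from Kinase-Glo luciferase with luciferin and 10 uM ATP in 50 mM imidazole pH 7.2, KCl, MgCl2, Tween 20, BSA; compound pin-delivered, 8-min ambient incubation, then luminescence read.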
HPGD block: blocks human HPGD enzyme activity; P15428; purified HPGD, NADH fluorescence kinetic, PGE2 substrate; Potency, µM, most hits filed as inhibitors; actives 4.3% (n = 150,000); AID 894; active = well fitted inhibition curve with a large enough effect, not every such curve was filed as active; inconclusive = small, poorly fitted or top-dose-only effect, or another doubt; inactive = no such curve, though single readings can be large or run the other way
Target sequence (P15428 whole entry, looked up): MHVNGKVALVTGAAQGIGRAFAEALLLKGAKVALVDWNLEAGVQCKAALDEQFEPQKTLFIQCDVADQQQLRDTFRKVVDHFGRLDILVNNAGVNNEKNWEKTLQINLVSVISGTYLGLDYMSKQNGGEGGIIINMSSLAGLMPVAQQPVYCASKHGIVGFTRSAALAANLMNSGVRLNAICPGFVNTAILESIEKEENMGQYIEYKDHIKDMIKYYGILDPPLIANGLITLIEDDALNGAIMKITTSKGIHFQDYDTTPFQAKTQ
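20 nM HPGD preincubated 15 min at room temperature with compound in 50 mM Tris-HCl pH 8, 0.01% Tween 20. Started with 1 mM NAD+ and 30 uM prostaglandin E2; NADH fluorescence (360/450 nm) read 5 times over 30-s intervals, last minus first.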
HTT cytoprotect: protects HTT-Q103 PC12 cells, measured by ATP. PC12 HTT-Q103 induced, cytoprotection, ATP luminescence, 40 h. Potency, µM (top dose mostly 56.4 µM), actives largely listed as activators. actives 0.14% (n = 230,000); note: nearly all actives have a fitted effect of over 45% in size
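Readout: ATPlite luminescence (ATP level). Model: stable PC12, inducible Htt exon1 Q103-GFP. Inducer: tebufenozide, 100 nM final. Compounds: dose series. No G418 in medium.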
A number is an active result; – = inactive; ? = inconclusive; · = no result shown; [ ] = another dose, or the depositor's remark. Unless noted, calls come from the whole dose curve; as a rule, active = well fitted curve in the direction sought with a large enough effect; inconclusive = small, poorly fitted or top-dose-only effect, or another doubt; inactive = no such curve, though single readings can be large; an effect the other way counts as inactive or inconclusive.

SMILES	Lamin A splicing	HttQ103 aggreg	ALDH1A1 block	KinaseGlo FLuc	HPGD block	HTT cytoprotect
CCc1cc(=O)oc2cc(OCC(=O)O)c(Cl)cc12	–	?	?	–	?	–[0.074 µM]
CCN1CCCC1CNS(=O)(=O)c1ccc(Cl)c(C(F)(F)F)c1 (stereo not given)	·	–	–	–	·	·
Cc1csc(SCC(=O)Nc2cccc(S(=O)(=O)N3CCCC3)c2)n1	–	–	25.1µM	–	–	–
COc1cccc(C(=O)N2CCCc3ccccc32)c1	–	–	–	–	–	–
CCN(CC)CCCNC(=O)C(C)n1nc(C)c2sc3ccccc3c2c1=O (stereo not given)	–	–	?	–	–	–
O=C(CC1Sc2ncnn2C1=O)Nc1ccccc1 (stereo not given)	–	–[9.22 µM]	2µM	–	16µM	–
Cc1cc(C)c(NC(=O)C2CCCN2CCOC(=O)c2ccccc2)c(C)c1 (stereo not given)	–	–	?	–	–	–[10 µM]
COc1ccc2[nH]c(C)c(C(=O)CN3CCOCC3)c2c1	–	–	?	–	–	–
CCOC(=O)Cc1nnc2c(Nc3ccc(Cl)cc3)nc3nonc3n12	–	18µM	–	–	–	–[10 µM]
c1ccc(CNc2nc(NCc3ccco3)nc(N3CCOCC3)n2)cc1	?	·	–	–	·	·
CCCN1C(=O)/C(=C/c2c(NCCCOCC)nc3c(C)cccn3c2=O)SC1=S	–	–	–	–	–	–
CC1(C)Cc2c(c(=S)nc(-c3ccccc3)n2CCOCCO)CO1	–	–	?	–	–	–
CNCc1ccc(OCc2ccccc2)c(OC)c1	–	–	–	–	–	–[10 µM]
Cc1sc2nc(CN3CCOCC3)nc(N3CCC(C(N)=O)CC3)c2c1C	–	–	–	–	–	–[10 µM]
C=CC1=C(C)C2=Cc3c(C=C)c(C)c4[n]3[Sn+2][n]3c(c(C)c(CCC(=O)O)c3=CC3=NC(=C4)C(C)=C3CCC(=O)O)=CC1=N2	·	·	?	–	–	–
COc1ccccc1CNC(=O)c1c(-c2ccccc2)nn(-c2ccccc2)c1C	–	–	4µM	–	–	–
COc1ccc(C(=O)Nc2ccc(S(=O)(=O)NC(C)(C)C)cc2)cc1[N+](=O)[O-]	·	–	18µM	–	·	–
Cc1snc(SCC(=O)c2ccc(F)cc2)c1C#N	–	?	?	–	·	–[10 µM]
CC1(O)CC(=O)N(c2ccccc2)O1 (stereo not given)	–	–	22.4µM	–	–	–
O=C(/C(=N\Nc1ccccc1)Sc1nnnn1-c1ccccc1)c1ccccc1	–	–	1.4µM	–	–	–[10 µM]
CC(=O)/C(N=Nc1ccc(OC(F)(F)F)cc1)=C(\C)O	·	–[9.22 µM]	·	·	·	–[10 µM]
CC(C)c1ccc(S(=O)(=O)N2CCN(C(C)C(=O)Nc3ccccc3-c3ccccc3)CC2)cc1 (stereo not given)	–	–	2.8µM	–	–	–[10 µM]
Cc1cc(F)ccc1NCc1cc2c(cc1[N+](=O)[O-])OCO2	–	–	11.2µM	–	–	–[10 µM]
Cc1cccc(CNc2ncnc3ccc(-c4c(C)noc4C)cc23)c1	?	·	–	–	12.6µM	–
COc1ccc(Cc2nnc(SCc3ccc([N+](=O)[O-])cc3)o2)cc1	?	7.1µM	?	–	·	·
SMILES	Lamin A splicing	HttQ103 aggreg	ALDH1A1 block	KinaseGlo FLuc	HPGD block	HTT cytoprotect
Cc1noc(C)c1COC(=O)c1ccc2c(c1)S(=O)(=O)c1ccccc1C2=O	–	–	12.6µM	–	28.2µM	–
COc1cc(O)c2c(=O)cc(-c3ccc(OC)c(-c4c(O)cc(O)c5c(=O)cc(-c6ccc(O)cc6)oc45)c3)oc2c1	·	·	–	–	?	–
Cc1ccc2cc3cc(C(=O)N4CC(C)CC(C)C4)oc3nc2c1 (stereo not given)	–	–	25.1µM	–	15.8µM	–[10 µM]
Cc1onc(-c2ccccc2)c1CNS(=O)(=O)c1ccc(F)cc1F	·	–[9.22 µM]	?	·	·	–[10 µM]
CC(=O)c1cccc(OCC(=O)c2cc(C)n(-c3cc(C)on3)c2C)c1	?	13µM	–	–	–	–
Cc1cc(C)n2ncc(C(=O)NCc3ccc(Cl)cc3)c2n1	–	–	–	–	?	–
COc1ccc(Br)cc1CNC(=O)c1cnc2sc(N3CCCC3)nn2c1=O	–	·	·	·	·	·
COc1cc(SC)ccc1C(=O)NCc1ccc(C)cc1	–	–	?	–	20µM	–
